PubChem BioAssay
The source made the active and inactive calls.

Assays:
Albumin (Bos taurus) = Albumin (Bos taurus) (UniProt P02769); test: compounds binding labelled BSA control protein – biochemical, small-molecule microarray, Alexa647 label, 635/667 nm fluorescence, artefact control for SMM control protein annotation, profiling panel (AID 1118); conditions: BSA-A647 binding, fluorescence 635 nm, higher = more signal;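 further: score merges 667 nm emission intensity and signal-to-noise per printed compound spot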
Chain of Albumin (Bos taurus) (P02769 whole entry, looked up): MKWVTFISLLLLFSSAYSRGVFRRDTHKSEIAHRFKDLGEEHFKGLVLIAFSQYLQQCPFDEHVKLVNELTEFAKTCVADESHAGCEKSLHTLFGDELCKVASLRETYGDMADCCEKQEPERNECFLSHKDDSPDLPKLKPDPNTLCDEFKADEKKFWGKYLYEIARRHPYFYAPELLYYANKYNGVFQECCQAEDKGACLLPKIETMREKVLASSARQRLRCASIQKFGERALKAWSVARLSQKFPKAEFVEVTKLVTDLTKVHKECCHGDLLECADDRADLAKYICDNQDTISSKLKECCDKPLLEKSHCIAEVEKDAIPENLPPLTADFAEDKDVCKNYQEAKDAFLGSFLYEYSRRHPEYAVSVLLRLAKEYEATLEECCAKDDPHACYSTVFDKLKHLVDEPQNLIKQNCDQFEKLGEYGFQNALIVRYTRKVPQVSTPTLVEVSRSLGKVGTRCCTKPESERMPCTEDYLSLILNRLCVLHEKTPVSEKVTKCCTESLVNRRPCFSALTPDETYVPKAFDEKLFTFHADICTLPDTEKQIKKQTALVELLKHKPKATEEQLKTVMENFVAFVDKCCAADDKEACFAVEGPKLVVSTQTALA

[1] = probe aXIP binding to arrayed compounds – biochemical, NeuroSMM set, 635/667 nm fluorescence, primary screen (AID 1119); conditions: small-molecule microarray, higher = more signal, called active from +8 up or from −8 down;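 further: probe is the protein aXip251-270 applied at 1 µg/mL to compound-printed slides; binding of probe to printed compounds measured as 667 nm fluorescence plus signal to noise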
[2] = probe aNOTCH3 binding on compound microarray – biochemical, small-molecule microarray, 635/667 nm fluorescence, primary screen (AID 1120); conditions: higher = more signal;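 further: probe is a biotin-tagged antibody raised against NOTCH3 rather than NOTCH3 protein; score merges spot fluorescence near 667 nm with spot signal to noise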
[3] = probe aNOTCH2 binding on compound microarray – biochemical, small-molecule microarray, 635/667 nm fluorescence, primary screen (AID 1121); conditions: higher = more signal;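 further: score merges feature fluorescence read at 667 nm with its signal to noise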
[4] = biological target: Carbonic anhydrase 2 (Homo sapiens) (UniProt P00918); test: compounds binding carbonic anhydrase 2 – biochemical, small-molecule microarray, Alexa647-labelled CAII, profiling panel (AID 1122); conditions: CAII-A647 binding fluorescence, higher = more signal
[5] = COS7 lysate on small-molecule microarray, probe aHis, 635 nm (AID 1123); conditions: COS7 cell lysate, fluorescence, higher = more signal;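 further: z-score combines 667nm fluorescence intensity with signal-to-noise per printed compound spot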
[6] = probe aLAP1 signal on lysate-treated microarray – cell lysate, small-molecule microarray, COS7 lysate, primary screen (AID 1124); conditions: probe aLAP1, fluorescence, higher = more signal;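 further: lysate comes from COS7 cells expressing LAP1 and is applied at 0.3 µg/mL; score merges spot fluorescence near 667 nm with signal-to-noise over triplicate slides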
Sam68 (KHDRBS1) = test: compounds binding KHDRBS1 protein – biochemical, small-molecule microarray, 635 nm fluorescence, primary screen (AID 1125); conditions: higher = more signal;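 further: score merges 667 nm channel intensity with signal to noise over triplicate slides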
[7] = test system: Chordin-like protein 2 (CHRDL2); test: compounds binding chordin-like 2 – biochemical, small-molecule microarray, 635 nm fluorescence, primary screen (AID 1126); conditions: fluorescence 635 nm, higher = more signal;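 further: printed compound slides probed with Chrdl2 protein at 4 µg/mL for 1 h at 4 C; score merges 667 nm emission intensity with signal to noise over three replicate slides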
[8] = biological target: Concanavalin-A (Canavalia ensiformis) (UniProt P02866); test: compounds binding concanavalin A lectin – biochemical, small-molecule microarray, Alexa647 label, 635 nm, artefact control for SMM control protein annotation, primary screen (AID 1127); conditions: ConA-A647 binding fluorescence, higher = more signal;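 further: z combines 667 nm emission intensity with signal-to-noise across three replicate slides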
Chain of Concanavalin-A (Canavalia ensiformis) (P02866 whole entry, looked up): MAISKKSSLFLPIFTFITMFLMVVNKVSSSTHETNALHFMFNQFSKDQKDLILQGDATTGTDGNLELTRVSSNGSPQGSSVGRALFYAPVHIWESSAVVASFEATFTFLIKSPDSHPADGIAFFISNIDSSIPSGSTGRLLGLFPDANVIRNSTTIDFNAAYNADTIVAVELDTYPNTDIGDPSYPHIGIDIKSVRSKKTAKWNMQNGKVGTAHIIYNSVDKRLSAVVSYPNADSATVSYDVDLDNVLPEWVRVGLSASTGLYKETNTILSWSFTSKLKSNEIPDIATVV

With C[C@H]1COC(=O)[C@@H]2CCCN2C(=O)[C@@H](C)COC(=O)[C@H](Cc2ccccc2)NC1=O the composite z-score (Albumin (Bos taurus)) was -0.0588, the composite Z-score [1] was -0.21 (inactive) and the composite z-score [2] was -0.0647. It also gave a composite z-score [3] of -0.126, a composite z-score [4] of 0.294 and a composite z-score [5] of 0.403. For the same compound, the composite z-score [6] was 0.137, the composite z-score (Sam68 (KHDRBS1)) was 0.957 and the composite z-score [7] was 0.211. The composite z-score [8] was 0.476.
With O=C1C=C[C@@H](O)[C@@H]2[C@@H]3C(=O)N(c4ccc(F)cc4F)C(=O)[C@@H]3CC[C@@H]12 the composite z-score (Albumin (Bos taurus)) was 0.351, the composite Z-score [1] was 0.331 (inactive) and the composite z-score [2] was 0.0409. The composite z-score [3] was -0.0772, the composite z-score [4] was -0.0233 and the composite z-score [5] was -0.303. The composite z-score [6] was -0.113, the composite z-score (Sam68 (KHDRBS1)) was 0.157 and the composite z-score [7] was 0.717. For the same compound, the composite z-score [8] was 0.753.
For Cc1cc2c(c(=O)o1)[C@@H](O)[C@H]1O[C@H]1C2=O, the composite z-score (Albumin (Bos taurus)) was -0.293, the composite Z-score [1] was -0.0055 (inactive) and the composite z-score [2] was -0.0744. It also gave a composite z-score [3] of -0.132, a composite z-score [4] of -0.131 and a composite z-score [5] of -0.243. It also gave a composite z-score [6] of -0.108, a composite z-score (Sam68 (KHDRBS1)) of 0.568 and a composite z-score [7] of 0.705. For the same compound, the composite z-score [8] was 0.358.
In the case of COc1ccc(COC(=O)NN=C2C[C@@H](O)[C@@H](O)[C@@H]3[C@@H]4C(=O)N(Cc5ccccc5)C(=O)[C@@H]4CC[C@H]23)cc1, the composite z-score (Albumin (Bos taurus)) is reported as 0.719, the composite Z-score [1] is reported as -0.201 (inactive) and the composite z-score [2] is reported as 0.0418. It also gave a composite z-score [3] of -0.348, a composite z-score [4] of -0.17 and a composite z-score [5] of 0.341. The composite z-score [6] was -0.173, the composite z-score (Sam68 (KHDRBS1)) was 0.0827 and the composite z-score [7] was -0.709. For the same compound, the composite z-score [8] was -0.266.
For CCCNC(=O)OC[C@H]1O[C@H](CCON=C(C)C)C=C[C@@H]1Oc1ccc(OC)cc1, the composite z-score (Albumin (Bos taurus)) was 0.317, the composite Z-score [1] was -0.0154 (inactive) and the composite z-score [2] was 0.154. It also gave a composite z-score [3] of -0.0877, a composite z-score [4] of 0.0464 and a composite z-score [5] of 0.857. The composite z-score [6] was -0.384, the composite z-score (Sam68 (KHDRBS1)) was -0.209 and the composite z-score [7] was -0.186. It also gave a composite z-score [8] of 0.853.
For COC(=O)[C@@H]1CC[C@H](C)[C@@H](c2ccc(C)cc2)N1C(=O)c1ccc(C=NO[C@@H](C)c2cn([C@H](CO)Cc3ccccc3)nn2)cc1, the composite z-score (Albumin (Bos taurus)) was 0.597, the composite Z-score [1] was -0.222 (inactive) and the composite z-score [2] was 0.217. For the same compound, the composite z-score [3] was -0.09, the composite z-score [4] was 0.097 and the composite z-score [5] was 1.2. It also gave a composite z-score [6] of -0.151, a composite z-score (Sam68 (KHDRBS1)) of 1.32 and a composite z-score [7] of 0.892. It also gave a composite z-score [8] of 0.81.
For CCOC(=O)[C@H](CC(C)C)NC(=O)CCC1CC(OC(=O)NCc2cccc3ccccc23)CC2(CCCC(COC(=O)NCc3ccncc3)O2)O1 (stereo not given in full), the composite z-score (Albumin (Bos taurus)) was 0.323, the composite Z-score [1] was -0.0775 (inactive) and the composite z-score [2] was -0.0658. It also gave a composite z-score [3] of -0.14, a composite z-score [4] of 0.215 and a composite z-score [5] of 0.502. It also gave a composite z-score [6] of 0.218, a composite z-score (Sam68 (KHDRBS1)) of 1.29 and a composite z-score [7] of 0.351. It also gave a composite z-score [8] of 0.67.
For CO[C@@H]1COC(=O)CC=C[C@@H](C)[C@H](OC)COC(=O)[C@@H](C)COC(=O)CC=C[C@H]1C, the composite z-score (Albumin (Bos taurus)) was -0.797, the composite Z-score [1] was 0.0068 (inactive) and the composite z-score [2] was -0.055. For the same compound, the composite z-score [3] was -0.124, the composite z-score [4] was -0.679 and the composite z-score [5] was -0.824. It also gave a composite z-score [6] of -0.0936, a composite z-score (Sam68 (KHDRBS1)) of -0.983 and a composite z-score [7] of 1.47. The composite z-score [8] was -0.423.
In the case of CON=C(C)CCC(=O)OC[C@H]1O[C@H](c2ccccc2)C=C[C@@H]1Oc1ccc(OC)cc1, the composite z-score (Albumin (Bos taurus)) is reported as 0.443, the composite Z-score [1] is reported as -0.222 (inactive) and the composite z-score [2] is reported as -0.0687. It also gave a composite z-score [3] of -0.146, a composite z-score [4] of -0.185 and a composite z-score [5] of -0.0845. For the same compound, the composite z-score [6] was 0.2, the composite z-score (Sam68 (KHDRBS1)) was -0.209 and the composite z-score [7] was 0.406. For the same compound, the composite z-score [8] was 0.0078.
For COc1cc(O)c(C(=O)C=Cc2ccc3c(c2)OCO3)c(OC)c1, the composite z-score (Albumin (Bos taurus)) was 0.0618, the composite Z-score [1] was -0.024 (inactive) and the composite z-score [2] was -0.0647. It also gave a composite z-score [3] of -0.134, a composite z-score [4] of -0.337 and a composite z-score [5] of -0.932. The composite z-score [6] was -0.185, the composite z-score (Sam68 (KHDRBS1)) was -1.93 and the composite z-score [7] was 0.102. For the same compound, the composite z-score [8] was 1.
For CCN1C(=O)[C@H]2[C@H]3[C@H](O)[C@H](O)CC(=O)[C@@H]3CC[C@H]2C1=O, the composite z-score (Albumin (Bos taurus)) was 0.4, the composite Z-score [1] was -0.141 (inactive) and the composite z-score [2] was -0.0377. The composite z-score [3] was -0.179, the composite z-score [4] was 0.0044 and the composite z-score [5] was 0.304. It also gave a composite z-score [6] of 0.335, a composite z-score (Sam68 (KHDRBS1)) of 0.826 and a composite z-score [7] of 0.503. For the same compound, the composite z-score [8] was 0.735.
In the case of COC(=O)C1=C(C)N(Cc2ccccc2)[C@]23O[C@](C(=O)OC)(C(=O)N2[C@@H]1c1ccccc1)C(C(=O)OC)=C3C(=O)OC, the composite z-score (Albumin (Bos taurus)) is reported as 0.387, the composite Z-score [1] is reported as -0.177 (inactive) and the composite z-score [2] is reported as 0.201. It also gave a composite z-score [3] of -0.0439, a composite z-score [4] of 0.489 and a composite z-score [5] of 0.421. The composite z-score [6] was -0.624, the composite z-score (Sam68 (KHDRBS1)) was 0.988 and the composite z-score [7] was 0.503. The composite z-score [8] was 1.18.
With COc1cccc([C@H]2Oc3ccc(OC)cc3C(=NO[C@@H](C)c3cn([C@H](CO)Cc4ccccc4)nn3)[C@@H]2O)c1 the composite z-score (Albumin (Bos taurus)) was 0.874, the composite Z-score [1] was 0.637 (inactive) and the composite z-score [2] was -0.132. For the same compound, the composite z-score [3] was -0.207, the composite z-score [4] was -0.0163 and the composite z-score [5] was 0.107. The composite z-score [6] was 0.664, the composite z-score (Sam68 (KHDRBS1)) was -0.0592 and the composite z-score [7] was -0.54. The composite z-score [8] was 0.373.
